Measurements taken from PubChem BioAssay AID485358 (National Center for Advancing Translational Sciences (NCATS), 2010).
In all, about 340,000 compounds went through this assay and about 1,800 (0.53%) were called active.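 Rule for the calls: active = activation over 3 SD above normal in the single-dose calcium agonist read (cut at about 30% in these data); inactive = the rest.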 Only a selection was taken, and actives are over-represented in it overall.

What follows are compounds tested against D(2) dopamine receptor (Homo sapiens) (UniProt P14416) (assay: HTS Assay for Allosteric Agonists of the Human D2 Dopamine Receptor: Primary Screen for Agonists). Conditions: HEK293 T-REx D2 cells, calcium flux agonist mode; at 2 µM; hits give high values.
D(2) dopamine receptor (Homo sapiens), sequence (P14416 whole entry, looked up): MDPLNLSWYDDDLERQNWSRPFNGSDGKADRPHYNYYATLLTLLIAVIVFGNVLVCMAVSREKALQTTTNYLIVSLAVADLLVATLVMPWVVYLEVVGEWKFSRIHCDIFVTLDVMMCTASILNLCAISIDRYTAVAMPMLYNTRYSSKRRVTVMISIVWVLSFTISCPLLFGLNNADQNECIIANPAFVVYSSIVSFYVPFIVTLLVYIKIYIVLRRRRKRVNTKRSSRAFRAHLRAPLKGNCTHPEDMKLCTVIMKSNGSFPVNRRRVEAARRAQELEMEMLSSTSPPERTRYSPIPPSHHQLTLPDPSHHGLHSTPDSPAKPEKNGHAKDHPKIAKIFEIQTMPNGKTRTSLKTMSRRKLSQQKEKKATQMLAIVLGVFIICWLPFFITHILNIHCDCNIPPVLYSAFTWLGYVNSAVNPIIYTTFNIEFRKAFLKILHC
How it was run: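 Agonism is scored from calcium flux in a force-coupled, inducible HEK293 cell line expressing D2, read kinetically for 180 s after compound addition against dopamine controls.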
Note: 0% is about no effect.

Row | Compound | activation
1 | Cc1cc(C)cc(NC(=O)Cn2c(=O)c3ccccc3n3nncc23)c1 | 0.456% (inactive)
2 | C=Cc1ccc(Cn2c(C(=O)OC)cc3sc(C)cc32)cc1 | 0.446% (inactive)
3 | O=C(NCCCc1ccccc1)C1CCC(=O)N(CCc2ccc(Cl)cc2)C1 (stereo not drawn) | -1.17% (inactive)
4 | COc1ccc(CNC(=O)C(C)NCc2ccccc2Cl)cc1 (stereo not drawn) | -0.182% (inactive)
5 | C=CCc1ccccc1OCC(O)CN1CCN(CCO)CC1 (stereo not drawn) | -1.83% (inactive)
6 | CN1C(=O)c2cccc3c(N)ccc(c23)C1=O | 109% (active)
7 | CCOC(=O)CC1C(=O)NCCN1c1nc2c(C)cccn2c(=O)c1/C=C1\SC(=S)N(C(C)CC)C1=O (stereo not drawn) | 61.9% (active)
8 | CCCn1c2ccccc2c2cnn(CC(=O)N3CCCC(C(=O)OCC)C3)c(=O)c21 (stereo not drawn) | 0.474% (inactive)
9 | CCOC(=O)N1CCN(c2c(NCCN3CCN(c4ccccc4F)CC3)c(=O)c2=O)CC1 | 10.4% (inactive)
10 | COc1ccc(NC(=O)NC(C)c2c(-n3cccc3)sc(C)c2C)cc1OC (stereo not drawn) | 0.829% (inactive)
11 | Cc1ccc(O)c(-c2cc(C(=O)NCc3ccccc3)[nH]n2)c1 | 0.766% (inactive)
12 | C=CCSc1nc2c(c(=O)[nH]c(=O)n2C)n1Cc1ccccc1 | -0.578% (inactive)
13 | CO/N=C/c1cn(-c2ccc(Cl)cc2)nn1 | 33.3% (active)
14 | COC(=O)c1ccc(Cn2c(SCC(=O)N(C)c3ccccc3)nc3ccccc32)cc1 | 0.816% (inactive)
15 | COc1ccc(N2CCN(S(=O)(=O)c3ccc(-c4coc(C)n4)cc3)CC2)cc1 | -0.462% (inactive)
16 | CCc1ccc2oc(-c3ccc(N)cc3)nc2c1 | 0.79% (inactive)
17 | CCCCC(=O)NNC(=S)NC(=O)C(c1ccccc1)c1ccccc1 | 52.5% (active)
18 | COc1ccc2oc(=O)cc(CN3CCOCC3)c2c1 | 0.172% (inactive)
19 | COc1ccc(CNC(=O)CCc2c(C)nn(-c3ccc(N4CCCC4)nn3)c2C)cc1 | -0.779% (inactive)
20 | Cc1ccc(OCCn2c(CNc3ccccc3C)nc3ccccc32)cc1 | 0.246% (inactive)
21 | CCCC(=O)N1c2ccc(-c3csc(N)n3)cc2CC1C (stereo not drawn) | 0.868% (inactive)
22 | CC(=C1C(=O)c2ccccc2C1=O)N1CCN(c2ccccn2)CC1 | 62.2% (active)
23 | COc1ccc(-c2cn3nc(N4CCC(C(=O)Nc5cccc(C)c5C)CC4)sc3n2)cc1 | 1.52% (inactive)
